USP8 block = inhibitors of human USP8 deubiquitinase; Ubiquitin carboxyl-terminal hydrolase 8 (Homo sapiens), P40818; purified USP8, Ub-rhodamine cleavage fluorescence, 30 min; inhibition, % at 20 µM; actives 4.2% (n = 47,000); AID 1645853, 2021
USP17 block = inhibitors of human USP17 deubiquitinase; purified USP17, Ub-rhodamine cleavage fluorescence, 3 h; inhibition, % at 50 µM; actives 6.5% (n = 47,000); AID 1645855, 2021
USP30 block = inhibitors of human USP30 deubiquitinase; Ubiquitin carboxyl-terminal hydrolase 30 (Homo sapiens), Q70CQ3; purified USP30, Ub-rhodamine cleavage fluorescence; inhibition, % at 25 µM; actives 5.3% (n = 47,000); AID 1645860, 2021
USP10 inh = inhibitors of human USP10 deubiquitinase | Ubiquitin carboxyl-terminal hydrolase 10 (Homo sapiens), Q14694 | purified USP10, Ub-rhodamine fluorescence, 60 min | inhibition, % at 20 µM | actives 1.1% (n = 47,000) | AID 1645856, 2021
Target sequence (Q14694 whole entry, looked up): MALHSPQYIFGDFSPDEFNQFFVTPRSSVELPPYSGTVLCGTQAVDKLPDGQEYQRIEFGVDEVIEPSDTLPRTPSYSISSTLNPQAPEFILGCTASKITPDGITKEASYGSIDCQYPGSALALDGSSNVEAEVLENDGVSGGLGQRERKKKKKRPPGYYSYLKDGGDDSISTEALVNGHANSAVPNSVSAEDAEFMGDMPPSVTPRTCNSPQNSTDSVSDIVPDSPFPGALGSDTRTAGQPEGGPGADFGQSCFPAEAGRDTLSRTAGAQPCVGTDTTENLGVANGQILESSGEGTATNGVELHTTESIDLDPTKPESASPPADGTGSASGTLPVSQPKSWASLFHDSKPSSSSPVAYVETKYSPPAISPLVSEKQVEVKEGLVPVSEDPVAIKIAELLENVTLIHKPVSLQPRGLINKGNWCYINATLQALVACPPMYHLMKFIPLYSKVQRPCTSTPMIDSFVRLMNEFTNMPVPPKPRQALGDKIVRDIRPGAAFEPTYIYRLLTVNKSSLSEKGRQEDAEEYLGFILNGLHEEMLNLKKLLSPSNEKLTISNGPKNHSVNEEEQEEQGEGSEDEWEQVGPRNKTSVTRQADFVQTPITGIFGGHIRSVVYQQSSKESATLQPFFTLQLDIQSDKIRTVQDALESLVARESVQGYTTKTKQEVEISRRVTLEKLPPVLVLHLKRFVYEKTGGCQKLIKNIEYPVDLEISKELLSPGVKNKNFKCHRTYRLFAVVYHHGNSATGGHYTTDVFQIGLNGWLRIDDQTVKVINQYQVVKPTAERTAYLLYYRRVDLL
USP28 inh = inhibitors of human USP28 deubiquitinase. actives 3% (n = 47,000). purified USP28, Ub-rhodamine cleavage fluorescence, 30 min. Ubiquitin carboxyl-terminal hydrolase 28 (Homo sapiens), Q96RU2. inhibition, % at 25 µM
Active calls of the source: *; / = no result shown. Sampled rows, rich in hits. Any-hit rate of the full collection: about 13%. Cut-off read from the data, not from the text of the source: active = inhibition above about 30%; inactive = the rest.

SMILES | USP8 block | USP17 block | USP30 block | USP10 inh | USP28 inh
Cc1nc(SCC(=O)Nc2ccc(C)c(C)c2)c2oc3ccccc3c2n1 | 1 | 36* | 12 | 0 | 6
O=C(Cc1csc(-c2cccc(Br)c2)n1)NCc1ccc(C(=O)O)cc1 | 0 | 6 | -8 | -1 | 3
O=C(N1CCC2(CC1)CC2)C1(c2cccc(Cl)c2)CCOCC1 | -2 | -11 | 0 | 0 | -11
Cc1csc2ncc(C(=O)NCCc3ccc(Cl)cc3)c(=O)n12 | 0 | 37* | 26 | 5 | 14
COc1cccc(CC(=O)N2C[C@H]3C[C@H]4[C@](C2)(CN(CC(C)C)S4(=O)=O)O3)c1 | -1 | -16 | 1 | -1 | -4
COc1c(C(CC(C)C)OC(C)=O)ccc(Oc2c(O)cc(C)cc2C=O)c1C(=O)O (stereo not drawn) | -5 | 35* | -21 | 17 | 23
O=c1c2cc(-c3ccccc3)nn2ccn1Cc1noc(CN2CCCC2)n1 | 0 | -5 | -10 | -4 | -1
O=C1CCC[C@@H]2[C@H](C[C@H](c3ccccc3)N2C(=O)CCc2nc3ccccc3s2)N1 | 4 | 23 | -84 | 3 | 12
Cc1ccc(NC(=O)CC2C(=O)N(Cc3ccccn3)c3nc4ccccc4n32)cc1 (stereo not drawn) | 3 | 0 | 14 | 2 | 1
COC(=O)CC1CC23OC2(C(=O)c2c(O)cccc2C3=O)C(C)O1 (stereo not drawn) | -4 | 65* | -78 | -6 | 25
O=C(N[C@@H](Cc1ccccc1)c1nc2ccccc2[nH]1)c1ccncc1 | 10 | 24 | -9 | -2 | 5
O=C(NCCn1ncc2c(N3CCCCC3)ncnc21)C1CC1 | 13 | 11 | 9 | 3 | 5
O=C(C1CCN(c2nc3ccc(-c4cccnc4)nc3s2)CC1)N1CCCC1 | -4 | -2 | -2 | -1 | -4
COc1ccc(/C=C/C(=O)Nc2cccc(S(=O)(=O)Nc3ccccc3Cl)c2)c(OC)c1 | 66* | 7 | 69* | 62* | 52*
O=C(NCc1cnn2ccccc12)c1ccc(Cn2ccnc2)cc1 | 2 | 4 | 5 | 0 | 9
CCN1[C@H]2CCN(C(=O)c3cccc(OC)c3)CC[C@@H]2Oc2ccccc2S1(=O)=O | 0 | -2 | 0 | 0 | -2
Cc1c(Cl)cccc1NS(=O)(=O)c1ccc(N2CCCCS2(=O)=O)cc1 | -20 | 26 | 40* | 2 | 5
CCCCN(C)C(=O)Cn1c(C2CC(=O)N(Cc3ccc(F)cc3)C2)nc2ccccc21 (stereo not drawn) | 0 | 48* | 5 | -4 | -7
COc1cccc(Nc2nc(-c3cccc(Cl)c3)c3c(n2)-c2ccccc2OC3)c1 | 4 | -2 | -7 | 6 | -11
Cc1nc(SCc2ccc(Cl)cc2)c2c(=O)n(C)c(=O)n(C)c2n1 | 4 | 1 | -1 | -2 | -3
O=C(NCc1ccc2c(c1)OCO2)c1cc2c(s1)CCC2 | 79* | 48* | 30 | 47* | 44*
O=C(Cc1ccc([N+](=O)[O-])cc1)Nc1ccc(N2CCCCC2)cc1 | -75 | -26 | -17 | 3 | -9
CC(C)c1ccc(NC(=O)c2cc(-c3cccnc3)n[nH]2)cc1 | 97* | -1 | 46* | 7 | 37*
O=C(Cn1c(N2CCC(Cc3ccccc3)CC2)nc2ccccc21)c1ccccc1 | 9 | 20 | 42* | 11 | 9
CC(=O)c1sc(NC(=O)c2ccccc2-c2ccc(C(F)(F)F)cc2)nc1C | -8 | 64* | 38* | 1 | 17
SMILES | USP8 block | USP17 block | USP30 block | USP10 inh | USP28 inh
Cc1noc(-c2ccc(-n3cnc(C(=O)NC4CCCCCC4)c3)nc2)n1 | 35* | 22 | 25 | 0 | 13
COc1ccc(-c2oc3ncnc(NCc4ccco4)c3c2-c2ccc(OC)cc2)cc1 | 23 | 30* | 14 | 4 | 10
CCC(C)NC(=O)Cn1cc(-c2nnc(CN3CCC(C)CC3)o2)c2ccccc21 (stereo not drawn) | 0 | 7 | 36* | 0 | 16
COc1ccc(NS(=O)(=O)c2ccc(-c3cc(C(F)(F)F)on3)s2)c(OC)c1 | 5 | 7 | 18 | 1 | 7
Cc1ccc(F)cc1S(=O)(=O)NCc1ccc(N2CCN(C)CC2)cc1 | -7 | 16 | 36* | 2 | 15
O=C(Cn1cnc2onc(-c3ccccc3F)c2c1=O)NCCCc1ccccc1 | 9 | 22 | 24 | 3 | 19
CN1CCc2c(sc3nc(SCC(=O)Nc4nccs4)nc(N)c23)C1 | -27 | 38* | / | -5 | /
CC1(C)O[C@@H](C2CCN(Cc3ccccn3)CC2)C2CC1C[C@H](O)[C@@]2(C)O (stereo partly drawn) | -20 | -22 | -86 | -11 | -16
COc1cc(C(=O)Nc2cc(-c3ccc(F)c(F)c3)no2)cc(OC)c1OC | 43* | -9 | -22 | 0 | -15
Cn1c(-c2ccc3c(c2)OCO3)cnc1NCc1ccccc1O | 29 | 0 | 9 | 3 | 12
Cc1ccc(-c2ncc(C(=O)Nc3c(F)cccc3F)c(-c3ccncc3)n2)cc1 | 61* | -135 | -469 | -3 | -109
CN(C)c1ncnc2c1ncn2[C@@H]1CC[C@@H](NC(=O)c2cccc(F)c2)[C@@H](O)[C@@H]1O | -8 | 0 | 25 | 5 | 9
COc1ccc2nc(NCC(=O)Nc3ccc(C(=O)O)cc3)sc2c1 | -17 | -7 | -10 | -2 | 7
Cc1cc(OCC(=O)Nc2ccccc2C(=O)Nc2ccccc2)ccc1Cl | 21 | 3 | 4 | 35* | -6
COc1ccc(NC(=O)CSc2cn(CC(=O)N3CCCCCC3)c3ccccc23)cc1OC | -135 | -10 | 7 | 0 | -8
O=C(NCCc1nc2ccccc2[nH]1)c1[nH]nc2c1CCc1ccccc1-2 | 14 | 10 | 45* | -2 | 18
Cc1nn(-c2ccccc2)c(C)c1NC(=O)c1cnn(Cc2ccccc2)c1 | 25 | 17 | 17 | 0 | 31*
COc1ccc(-c2cc(C(C)=O)c(C)n2CCC(=O)Nc2ccc(C)cn2)cc1 | -19 | -44 | -132 | -3 | -43
Cc1ccc(NC(=O)COc2cccc3c(=O)n(C)ccc23)c(C)c1 | -4 | 10 | -39 | 1 | 29
O=c1ccc(S(=O)(=O)N2CCCCCC2)cn1Cc1cccc(F)c1 | 8 | 4 | 15 | 0 | 4
CCC(C)n1c(-c2ccccc2F)nc2nc3ccccc3nc21 (stereo not drawn) | 0 | 10 | 35* | 4 | 37*
COc1ccc(-n2cc(C(=O)NCCc3ccc(F)cc3)nn2)cc1 | 37* | 17 | 29 | 17 | 7
